Drawing on publication doi:10.1101/2024.03.05.583629, this text covers binding signal for 10 sequences.

The target in one experiment is pT7_6His-AlfaTag-HOXD13 (human, UniProt P35453 263-343). Nature of the experiment: PADIT-seq. The conditions noted are these: dsDNA, one strand shown.
Another experiment addresses pT7_6His-AlfaTag-ZIF268 (human, UniProt P18146 335-423). In words: PADIT-seq. To be noted: dsDNA, one strand shown.

pT7_6His-AlfaTag-HOXD13, sequence (P35453 263-343): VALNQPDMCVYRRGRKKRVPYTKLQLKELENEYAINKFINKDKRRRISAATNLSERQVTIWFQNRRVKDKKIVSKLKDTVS

For “CTCGAGGATATCAAGATCTGGCCTCGGCAGAATAAAAGGAACCTCTAGCTAGCCGACTCACTATAGGGATAATCGCCCTGAGCAAAGACC”, the binding signal stood at 0.976 ± 0.0851 log2FC with pT7_6His-AlfaTag-HOXD13 and 0.0567 ± 0.0846 log2FC with pT7_6His-AlfaTag-ZIF268. For “CTCGAGGATATCAAGATCTGGCCTCGGCTAGCTAAAAGGAACCTCTAGCTAGCCGACTCACTATAGGGATAATCGCCCTGAGCAAAGACC” the same measures were -0.637 ± 0.145 log2FC and 0.0229 ± 0.123 log2FC. Consider “CTCGAGGATATCAAGATCTGGCCTCGGCACCGTAAAAGGAACCTCTAGCTAGCCGACTCACTATAGGGATAATCGCCCTGAGCAAAGACC”, for which the binding signal with pT7_6His-AlfaTag-HOXD13 turned out to be 1.91 ± 0.0753 log2FC; with pT7_6His-AlfaTag-ZIF268 it was 0.0818 ± 0.0804 log2FC. For “CTCGAGGATATCAAGATCTGGCCTCGGCCGCCCATGCGGAACCTCTAGCTAGCCGACTCACTATAGGGATAATCGCCCTGAGCAAAGACC” the same measures were -0.953 ± 0.115 log2FC and 0.0314 ± 0.091 log2FC. Consider “CTCGAGGATATCAAGATCTGGCCTCGGCGCAGTAAAAGGAACCTCTAGCTAGCCGACTCACTATAGGGATAATCGCCCTGAGCAAAGACC”, for which the binding signal amounted to 2.28 ± 0.0773 log2FC with pT7_6His-AlfaTag-HOXD13 and 0.0357 ± 0.0818 log2FC with pT7_6His-AlfaTag-ZIF268.

For “CTCGAGGATATCAAGATCTGGCCTCGGCGCGTGGTAAGGAACCTCTAGCTAGCCGACTCACTATAGGGATAATCGCCCTGAGCAAAGACC”, the binding signal with pT7_6His-AlfaTag-HOXD13 is -0.999 ± 0.124 log2FC; with pT7_6His-AlfaTag-ZIF268, 0.49 ± 0.0946 log2FC. With “CTCGAGGATATCAAGATCTGGCCTCGGCGTTTTACGGGGAACCTCTAGCTAGCCGACTCACTATAGGGATAATCGCCCTGAGCAAAGACC”, the values for the binding signal with pT7_6His-AlfaTag-HOXD13 and with pT7_6His-AlfaTag-ZIF268 were 3.16 ± 0.0771 log2FC and 0.0617 ± 0.0868 log2FC, respectively. With “CTCGAGGATATCAAGATCTGGCCTCGGCGCGTGGTAGGGAACCTCTAGCTAGCCGACTCACTATAGGGATAATCGCCCTGAGCAAAGACC”, the binding signal in the experiment with pT7_6His-AlfaTag-ZIF268 was 0.402 ± 0.089 log2FC. On the same count and under the same terms, to “CTCGAGGATATCAAGATCTGGCCTCGGCCGCATGCGCGGAACCTCTAGCTAGCCGACTCACTATAGGGATAATCGCCCTGAGCAAAGACC” belongs 0.0876 ± 0.0884 log2FC; to “CTCGAGGATATCAAGATCTGGCCTCGGCGCGTGGGCTGGAACCTCTAGCTAGCCGACTCACTATAGGGATAATCGCCCTGAGCAAAGACC”, 2.62 ± 0.0973 log2FC.
